From ChEMBL document CHEMBL4513135, “CO-ADD screening of IQOG CSIS (Spain) compounds”
“And” between values parts separate entries of the source, which are not always exact repeats. Equal values may be shown once. Entries with a potency or affinity are not part of this list.

What was measured:
Klebsiella pneumoniae = conditions: Concentration 32 ug.mL-1, ASSAY_TEST Inhibition of Bacterial Growth, detection method Absorption (OD600), MEDIA CAMHB, plate type 384well, NBS, CORNING #3640, time 18 hr
Candida albicans = conditions: 32 ug/mL
Cryptococcus neoformans = conditions: Concentration 32 ug.mL-1, ASSAY_TEST Inhibition of Fungal Growth, detection method Resazurin, Absorption (OD600-OD570), plate type 384well, NBS, CORNING #3640

| Structure (SMILES) | Inhibition (Klebsiella pneumoniae) | Inhibition (Candida albicans) | Inhibition (Cryptococcus neoformans) | Inhibition (Klebsiella pneumoniae; 32 ug/mL) | Inhibition (Cryptococcus neoformans; 32 ug/mL) |
| --- | --- | --- | --- | --- | --- |
| C#CCN(C)c1nc(NCC2CCN(Cc3ccccc3)CC2)c(C#N)c(-c2ccccc2)c1C#N.Cl | 9.81% | -0.67% | 16.69% | – | – |
| Nc1c2c(nc3ccc([N+](=O)[O-])cc13)CCCC2 | 16.59% | 2.09% | -74.97% | – | – |
| N#CC1=C(N)Oc2c(ccc3ccccc23)C1c1c(Cl)cccc1Cl (configuration not stated) | 5.34% | -0.77% | -4.89% | – | – |
| C#CCN(C)c1cc(Cl)nc(N)n1 | 16.87% | 11.4% | -46.13% | – | – |
| O=C(NNCc1ccco1)c1cc2ccccc2[nH]1 | 1.78% | -0.84% | -3.8% | – | – |
| CC(=O)Oc1cccc(C=C2N=C(c3ccccc3)OC2=O)c1 | 1.18% | 2.1% | -5.65% | – | – |
| Cn1c(CNNC(=O)c2ccco2)cc2ccccc21 | -22.42% | 1.4% | -3.17% | – | – |
| NC(=O)c1cc2cc(OCc3ccccc3)ccc2[nH]1 | 5.14% | 6.4% | -61.34% | – | – |
| Nc1c2c(nc3nc4ccccc4nc13)CCCC2 | -2.37% | 2.21% | -107.03% | – | – |
| CCOc1nc(N)c(C#N)cc1C#N.Cl | -1.63% | 2.86% | -26.15% | – | – |
| Cc1ccc(C2c3ccc4ccccc4c3Oc3nc4c(c(N)c32)CCCC4)cc1.Cl (configuration not stated) | -14.84% | 5.49% | 0.21% | – | – |
| CC(=O)Nc1n[nH]c2nc(N)c(C#N)c(-c3ccccc3)c12 | 17.23% | 3.09% | -57.93% | – | – |
| COc1ccccc1C1c2ccc3ccccc3c2Oc2nc3c(c(N)c21)CCCC3 (configuration not stated) | 8.8% | 0.31% | -4.38% | – | – |
| C=CCNc1nc(N)c(C#N)cc1C#N | 12.19% | 3.01% | -39.35% | – | – |
| CC(C)(C)OC(=O)Nc1ncccc1Br | 19.74% | 1.17% | -55.01% | – | – |
| Cc1nc2c3cnn(-c4ccccc4)c3ncn2n1 | 15.65% | 0.21% | -3.17% | – | – |
| CC1(C)OC(=O)C(=Cc2ccc([N+](=O)[O-])cc2)C(=O)O1 | 18.71% | 1.46% | -6.06% | – | – |
| N#Cc1cc2c(N)c3c(nc2nc1Cl)CCCC3 | 24.47% | 2.63% | -42.44% | – | – |
| COc1ccc(-c2cc(-c3ccccc3)c(C#N)c(N)n2)cc1 | -4.32% | -5.4% | -104.15% | – | – |
| N#CC1=C(N)Oc2ccc3ccccc3c2C1c1ccccc1[N+](=O)[O-] (configuration not stated) | 9.29% | 2.32% | -44.45% | – | – |
| N#Cc1cc(C#N)c(NC2CCN(Cc3ccccc3)CC2)nc1N | – | 1.61% and 2.76% | – | 9.31% and 4.29% | -42.03% and -48.76% |
| N#Cc1cc(C#N)c(NCCO)nc1N | 12.5% | 1.22% | -17.78% | – | – |
| CC(=O)Nc1nc(Cl)c(C#N)c(-c2ccccc2)c1C#N | 7.97% | 1.84% | -41.58% | – | – |
| O=C(N[C@H]1CC[C@@H](Br)[C@@H](Br)C1)C(F)(F)F | 11.37% | 9.4% | -47.65% | – | – |
| COc1ccc2cc(C3C(C(C)=O)=C(C)Oc4nc5c(c(N)c43)CCCCC5)c(Cl)nc2c1 (configuration not stated) | 0.78% | 3.71% | -8.4% | – | – |

| Structure (SMILES) | Inhibition (Klebsiella pneumoniae) | Inhibition (Candida albicans) | Inhibition (Cryptococcus neoformans) | Inhibition (Klebsiella pneumoniae; 32 ug/mL) | Inhibition (Cryptococcus neoformans; 32 ug/mL) |
| --- | --- | --- | --- | --- | --- |
| CNC(=O)c1cc2cc(OCc3ccccc3)ccc2n1C | 4.29% | 3.06% | -45.34% | – | – |
| COc1cc(C2CC2(N)C(=O)O)ccc1O (configuration not stated) | 3.5% | -0.44% | -0.8% | – | – |
| Cl.Nc1c2c(nc3c1C(c1ccccc1)c1c(ccc4ccccc14)O3)CCCC2 (configuration not stated) | 8.19% | 1.33% | -0.7% | – | – |
| O=C1OC(c2ccccc2)=NC12CC2c1ccc([N+](=O)[O-])cc1 (configuration not stated) | 15.67% | 1.56% | -2.27% | – | – |
| Cc1ccc(/C=N/NC(=O)c2c[nH]c3ccccc23)cc1 | 10.41% | 1.17% | -0.49% | – | – |
| COc1nc2nc3c(c(N)c2cc1C#N)CCCC3.Cl | 10.99% | 1.08% | -96.28% | – | – |
| CCOC(=O)c1c(C)nc(/N=N/c2nc(C)c(C(=O)OCC)c(-c3ccccc3)c2C#N)c(C#N)c1-c1ccccc1 | 0.93% | -1.11% | -2.65% | – | – |
| C/C=C(/C#N)C(=O)OC | 5.34% | -0.41% | -2.55% | – | – |
| N#Cc1cc(C#N)c(NCCCC2CCN(Cc3ccccc3)CC2)nc1N | 10.46% | 0.89% | -57.65% | – | – |
| O=C(COc1ccc2ccccc2c1)N/N=C/c1c[nH]c2ccccc12 | 8.99% | 0.9% | -4.09% | – | – |
| CC1=N/C(=C(\C)c2ccccc2)C(=O)O1 | -1.65% | 0.7% | -3.17% | – | – |
| O=C(N/N=C/c1c[nH]c2ccccc12)c1cc2ccccc2[nH]1 | 11.64% | 0.51% | -6.47% | – | – |
| O=C(N/N=C/c1c[nH]c2ccccc12)c1ccc(Cl)cc1 | 14.79% | 0.77% | -0.09% | – | – |
| Cc1ccc(C2CC2(N)C(=O)O)cc1.Cl (configuration not stated) | 13.97% | 1.46% | -7.69% | – | – |
| Cn1c(C(=O)NCc2ccccc2)cc2cc(OCCCC3CCN(Cc4ccccc4)CC3)ccc21 | 8.4% | 1.62% | -77.02% | – | – |
| N#Cc1c(N)nc(O)c(C#N)c1-c1ccccc1 | -0.05% | 5.45% | -42.69% | – | – |
| C=C1CN(C)c2ncc(C#N)c(=N)n21 | 0.03% | 0.69% | -57.29% | – | – |
| Cl.ClCCCCN1CCCCC1 | -0.73% | -0.33% | -8.6% | – | – |
| CN(C)c1nc(N)c(C#N)c(-c2ccccc2)c1C#N | -2.21% | 0.74% | -0.79% | – | – |
| O=C1SC(SCc2ccccc2)=NC1=Cc1cccc(OCc2ccccc2)c1 | -15.18% | 0.84% | -8.61% | – | – |
| Cc1nn(-c2ccccc2)c2ncn3nc(-c4ccccc4)nc3c12 | 14.39% | 1.63% | -1.31% | – | – |
| COc1ccc(C2C(C#N)=C(N)Oc3[nH]nc(C)c32)cc1 (configuration not stated) | -10.09% | 1.54% | -3.79% | – | – |
| N#Cc1cc(C#N)c(N2CCC(Cc3ccccc3)CC2)nc1N | -9.32% | 1.71% | -23.72% | – | – |
| Cc1ccc2nc(Cl)c(/C=N/NCc3ccccc3)cc2c1 | 7.66% | 14.7% | -3.59% | – | – |
| Nc1c2c(nc3c1C(c1ccc([N+](=O)[O-])cc1)c1ccc4ccccc4c1O3)CCCC2 (configuration not stated) | -17.7% | -1.86% | -5.85% | – | – |

| Structure (SMILES) | Inhibition (Klebsiella pneumoniae) | Inhibition (Candida albicans) | Inhibition (Cryptococcus neoformans) | Inhibition (Klebsiella pneumoniae; 32 ug/mL) | Inhibition (Cryptococcus neoformans; 32 ug/mL) |
| --- | --- | --- | --- | --- | --- |
| COc1ccc(-c2cc(-c3cc4c(OC)ccc(OC)c4nc3Cl)cc(=O)[nH]2)cc1 | 5.89% | 0.7% | -87.69% | – | – |
| COc1[nH]c(=O)ccc1C#N | 19.79% | 7.91% | -56.43% | – | – |
| COc1ccccc1-c1c(C#N)c(=O)oc2c1ccc1ccccc12 | 11.02% | 9.28% | -7.79% | – | – |
| O=C1OC(c2ccccc2)=NC1=Cc1ccc(Cl)cc1 | 7.19% | 1.2% | -3.18% | – | – |
| COc1cc(C2C(C#N)=C(N)Oc3c2ccc2ccccc32)ccc1O (configuration not stated) | -1.93% | 22.7% | -42.63% | – | – |
| N#CC1(Br)C(=NBr)Oc2ccc3ccccc3c2C1c1ccccc1[N+](=O)[O-] (configuration not stated) | 5.57% | 4.94% | -80.32% | – | – |
| N#CC1=C(N)Oc2ccc3ccccc3c2C1c1cccc([N+](=O)[O-])c1 (configuration not stated) | 6.14% | 10.7% | -44.61% | – | – |
| CC(C(=O)O)c1c[nH]c2ccccc12 (configuration not stated) | 21.1% | 31.5% | -3.89% | – | – |
| N#Cc1cccnc1Cl | 9.13% | -0.53% | -53.41% | – | – |
| N#CC1=C(N)Oc2ccc3ccccc3c2C1c1ccc(O)cc1 (configuration not stated) | 11.07% | 2.93% | -36.73% | – | – |
| Nc1c2c(nc3c1CC(c1c(Cl)cccc1Cl)C(=O)N3)CCCC2 (configuration not stated) | 0.93% | -0.19% | -92.02% | – | – |
| OCc1c(-c2ccc(Br)cc2)nc2ccccn12 | 16.84% | 4.83% | -4.79% | – | – |
| N#Cc1c(N)nc(Cl)c(C#N)c1-c1ccccc1 | 1.22% | 6.28% | -2.34% | – | – |
| c1ccc(COc2ccc3[nH]ccc3c2)cc1 | 11.46% | -1.1% | -1.93% | – | – |
| CCOC(=O)C1=C(C)Oc2nc3c(c(N)c2C1c1ccccc1OC)CCC3 (configuration not stated) | 16.69% | -0.7% | -2.56% | – | – |
| CCOC(=O)C1=C(C)Oc2nc3c(c(N)c2C1c1ccc(O)c(OC)c1)CCC3 (configuration not stated) | 2.99% | 0.9% | -66.64% | – | – |
| N#Cc1ccc(Br)cc1N | 26.43% | 18% | -4.02% | – | – |
| COc1ccc(C2C(C#N)=C(N)Oc3c2ccc2ccccc32)c(OC)c1 (configuration not stated) | 2.23% | 0.21% | -2.04% | – | – |
| N#Cc1cc2c(N)n[nH]c2nc1N | 6.95% | 0.04% | -4.92% | – | – |
| C#CCN(C)c1nc(NC2CCN(Cc3ccccc3)CC2)c(C#N)c(-c2ccccc2)c1C#N | -4.36% | 3.34% | -29.11% | – | – |
| C#CCN1CCc2nc3nc(NC4CCN(Cc5ccccc5)CC4)c(C#N)cc3c(N)c2C1 | 10.49% | 5.66% | -17.48% | – | – |
| O=C(N/N=C/c1ccc([N+](=O)[O-])cc1)c1cc2ccccc2[nH]1 | 7.41% | 0.87% | -3.37% | – | – |
| Nc1c2c(nc3c1C(c1c(Cl)cccc1Cl)c1ccc4ccccc4c1O3)CCCC2 (configuration not stated) | 14.02% | -1.13% | -7.78% | – | – |
| COc1ccc(C2c3c(nc4c(c3N)CCCC4)Oc3ccc4ccccc4c32)c(OC)c1 (configuration not stated) | 6.37% | 10.9% | 16.32% | – | – |
